Bioassay records as filed in PubChem.
RORgamma inh: qHTS for inhibitors of ROR gamma transcriptional activity; Nuclear receptor ROR-gamma (Mus musculus), P51450; Drosophila S2 Gal4-RORgamma UAS-luciferase reporter, 20 h; Potency, µM (series often up to 53.6 µM), without a hit: at the highest dose activity change, negative = inhibition, most hits filed as inhibitors; actives 5.4% (n = 310,000); further: nearly all actives have a fitted effect of over 60% in size
Target sequence (P51450 whole entry, looked up, the tested form may be a part): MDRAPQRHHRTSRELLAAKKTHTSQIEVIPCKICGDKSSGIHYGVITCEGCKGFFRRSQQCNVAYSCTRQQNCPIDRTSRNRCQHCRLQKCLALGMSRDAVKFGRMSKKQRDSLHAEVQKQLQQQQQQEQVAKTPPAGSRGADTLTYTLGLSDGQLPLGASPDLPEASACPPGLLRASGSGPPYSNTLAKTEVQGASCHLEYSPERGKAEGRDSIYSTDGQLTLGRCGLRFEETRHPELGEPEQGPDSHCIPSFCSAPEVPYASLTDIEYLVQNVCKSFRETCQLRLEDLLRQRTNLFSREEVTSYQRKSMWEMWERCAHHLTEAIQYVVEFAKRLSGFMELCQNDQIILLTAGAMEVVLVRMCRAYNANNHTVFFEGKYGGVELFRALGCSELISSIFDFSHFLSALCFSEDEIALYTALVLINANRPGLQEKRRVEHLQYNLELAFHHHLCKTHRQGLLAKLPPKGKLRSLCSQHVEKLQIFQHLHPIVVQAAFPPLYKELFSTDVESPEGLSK
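Stably transfected Drosophila Schneider cells are the test system, with ROR gamma fused to Gal4 and luciferase under UAS control; luminescence is read after 20 hr of 700 uM copper sulfate induction at ambient temperature.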
KinaseGlo FLuc: Counterscreen for Luciferase (Kinase-Glo TM) Inhibition | Kinase-Glo luciferase, ATP luminescence, 8 min | Potency, µM (highest dose often 38.3 µM), inactives show at the highest dose activity change, negative = inhibition, actives largely listed as inhibitors | actives 0.28% (n = 200,000) | AID 1379, 2008; further: nearly all actives have a fitted effect of over 60% in size
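Inhibition of Kinase-Glo luciferase light generation was assessed at 10 uM ATP in pH 7.2 imidazole buffer, with luminescence measured after eight minutes at ambient temperature.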
Gal4-VP16 FLuc: VP16 counterscreen qHTS for inhibitors of ROR gamma transcriptional activity; Drosophila S2 Gal4-VP16 UAS-luciferase, luminescence, 20 h; AID 2546, 2010; Potency, µM (titrated, usually from 53.6 µM), for inactives: top-dose activity, negative = inhibition, hits mostly inhibitors; actives 3.5% (n = 310,000);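 further: Gal4-VP16 expression switched on by copper sulfate through the metallothionein promoter; nearly all actives have a fitted effect of over 50% in size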
The depositor's hits bear a star; u = inconclusive; x = no result shown; [ ] = another dose, or the depositor's remark. The list is not random: actives were taken first. Their share in the collection is about 6.4%. The call rests on the fitted dose curve; in most records, active means well fitted curve in the direction sought with a large enough effect; inconclusive means small, poorly fitted or top-dose-only effect, or another doubt; inactive means no such curve, though single readings can be large; an effect the other way counts as inactive or inconclusive. On the % scale 0 is the no-effect control and ±100 the full control effect; potency means the concentration at half of the fitted maximal effect.

SMILES	RORgamma inh	KinaseGlo FLuc	Gal4-VP16 FLuc
COc1ccc(C)cc1NC(=O)CNC(=O)[C@@H]1Cc2ccccc2CN1	-10%	x	-2%
COc1ccnc(Oc2ccccc2)c1C(=O)N/C=N/OCc1ccccc1F	17%	x	-10%
COC(=O)c1ccccc1C[C@]1(C(=O)OC)C=C[C@H](C)[C@@H](c2ccccc2)N1C(=O)C(F)(F)F	-11%	0%	-19%
CC1=C(C)C(=O)C(C(CCCCCC(=O)O)c2ccccc2)=C(C)C1=O (centres undefined)	-3%	x	-1%
CC1CCCCC1NC(=O)CCCCn1c(=O)[nH]c2ccsc2c1=O (centres undefined)	-14%	x	1%
CCOC1(OCC)C(c2ccc(Cl)cc2)C(C#N)(C#N)C1(OCC)OCC (centres undefined)	13µM*	-2%	-63%
COc1ccc(CNC(=S)N/N=C(/C)c2ccccc2)cc1	8.9µM*	x	u
CCOc1ccc(NC(=O)CCCn2c(=S)[nH]c3ccsc3c2=O)cc1	13µM*	0%	u
CC(C)Sc1cc(Cl)nc(NC(=O)Nc2ccccc2)n1	5%	x	-16%
Cc1ccc(-c2noc(-c3ccno3)n2)cc1	6%	x	0%
C/C(CC(=O)c1ccccc1)=N\NC(=O)CC#N	4µM*	1%	u
Clc1ccc(-c2cc(-c3nnc4n3CCCCC4)c3ccccc3n2)cc1	u	x	3.2µM*
O=[N+]([O-])c1ccccc1CNC1CCCc2ccccc21 (centres undefined)	1%	5%	3%
CCN(CC(=O)Nc1cc(C)nn1-c1nc(C)cc(C)n1)Cc1ccccc1	1.4µM*	-1%	6.3µM*
O=C(/C=C/c1cccnc1)c1cc(F)ccc1O	-4%	x	u
COc1cccc(-c2cc(C(=O)NCc3ccco3)no2)c1	u	-2%	9%
O=C(c1ccc([N+](=O)[O-])s1)N1CCN(c2ccccc2)CC1	25µM*	-1%	-18%
CCc1cc(Br)ccc1NC(=S)NCCc1ccccc1	5µM*	x	6.3µM*
Cc1cccc(NC(=S)NC(=O)c2ccc(Br)o2)c1C	3.5µM*	0%	u
COc1ccc(-c2nc(NC3=NCCCCC3)sc2C)cc1	10µM*	3%	4%
COC(=O)[C@@H](N)CSC/C=C(\C)CC/C=C(\C)CCC=C(C)C	-6%	0%	2%
Cc1cc(C)c(OCCN2CCOCC2)c(Cl)c1	-31%	x	15%
O=C(NCc1cccnc1)c1ccc(Cn2c(=S)[nH]c3ccc(Br)cc3c2=O)cc1	1%	2%	24%
Cc1cc(C)n(-c2nc(SCC(=O)NCC3CCCO3)c3c4c(sc3n2)CCCC4)n1 (centres undefined)	u	x	-24%
COc1cccc(/C=C/C(=O)c2cccc([N+](=O)[O-])c2)c1OC	u	-2%	4%[10 µM]
SMILES	RORgamma inh	KinaseGlo FLuc	Gal4-VP16 FLuc
CCCC1=NN(c2ccc([N+](=O)[O-])cc2)C(=O)/C1=C/N(C)C	29%	-2%	u
O=c1c2[nH]c3ccccc3c2ncn1CCC1=CCCCC1	44%	0%	-3%
COc1ccc(S(=O)(=O)N2CCCC(C(=O)NC3CC3)C2)cc1Cl (centres undefined)	-2%	x	-13%
COc1cccc(NC(C)C(=O)Nc2cc([N+](=O)[O-])ccc2Cl)c1 (centres undefined)	-14%	5%	12%
O=C1/C(=C/c2cccc(Br)c2)SC(=S)N1/N=C/c1cc([N+](=O)[O-])ccc1O	-1%	x	-5%
O=C(CCn1cnnn1)N1CCCC(Nc2ccc(F)cc2)C1 (centres undefined)	u	x	10%
CCC(=O)Nc1ccc(Cl)c(NC(=S)NC(=O)c2cc3ccccc3o2)c1	u	-1%	3.5µM*
O=C(COc1ccccc1C(=O)O)Nc1nc2ccc([N+](=O)[O-])cc2s1	-5%	x	u
O=C(O)CSc1ccn(Cc2ccccc2)c1	x	-8%[7.66 µM]	x
Cc1ccc(CNC(=O)Cc2csc(Nc3nc(=S)[nH]c4ccccc34)n2)cc1	1.4µM*	-2%	7.1µM*
COc1ccc(C(=O)N/N=C/c2ccc(OC)c(CN3CCc4cc(OC)c(OC)cc4C3C)c2)cc1 (centres undefined)	-1%	0%	-7%
CO[C@@H]1/C=C\CC(=O)N2CCC[C@@H]2C(=O)OC[C@@H](C)C(=O)OC[C@H]1C	-34%[10 µM]	x	1%[10 µM]
C/C=N\NC(=O)COc1cc(C)ccc1C	13µM*	0%	-1%
Cc1ccc(C(=O)c2c(NC(=O)c3ccccc3C)sc(C)c2C)cc1	6%	1%	17%
CO[C@@H]1COC(=O)[C@H](C)NC(=O)[C@@H](C)COC(=O)CCC[C@H]1C	-3%[10 µM]	x	-1%[10 µM]
Cc1c(NC(=S)N/N=C/C=C/c2ccc([N+](=O)[O-])cc2)c(=O)n(-c2ccccc2)n1C	3.2µM*	-8%	11µM*
O=C(C1CCC(Cn2c(=O)[nH]c3ccccc3c2=O)CC1)N1CCN(c2ccccc2)CC1 (centres undefined)	18%	0%	-8%
O=[N+]([O-])c1cccc(S(=O)(=O)NCCOc2cccc3cccnc23)c1	-25%	x	5%
COc1ccccc1N(/N=C1\Sc2ccccc2C1=O)C(C)=O	8.9µM*	x	u
COc1ccc(S(=O)(=O)NCC(=O)N(CC(=O)NCc2ccco2)Cc2ccc(F)cc2)cc1	20%	x	-9%
CC(/C=C/c1ccccc1)=N\NC(=O)CNC(=O)c1ccccc1Cl	3%	2%	6%
CC(=O)Oc1ccc2c(=O)oc(-c3ccccc3)nc2c1	11%	x	-7%
CCCCCCCC/C=C\CCCCCCCC(=O)N[C@H](CO)Cc1ccc(O)cc1	25%	x	u
CCOc1ccc(CN(C(=O)c2cccs2)C2CCS(=O)(=O)C2)cc1 (centres undefined)	0%	x	1%
CCn1c(-c2ccccc2)c[nH]c1=S	1.1µM*	1%	8.9µM*
SMILES	RORgamma inh	KinaseGlo FLuc	Gal4-VP16 FLuc
COc1ccccc1OCCCCn1ncc2ccc(OC)c(OC)c2c1=O	35%	x	-10%
CCC(C)C(NC(=O)OC(C)(C)C)C(=O)NC1COC2CC(n3cc(F)c(=O)[nH]c3=O)OC12 (centres undefined)	1%	x	-2%
Cn1c(=O)c2ccccc2n2c(=S)[nH]nc12	u	x	-15%
Cc1occc1C(=O)NNC(=O)c1ccc(Br)o1	8%	-1%	-12%
COc1ccc(C(=O)NC(=S)NCc2ccco2)cc1Br	3.5µM*	x	6.3µM*
Cc1cc(C(=O)N=Nc2c(O)n(C(C)C)c3ccccc23)n[nH]1	11µM*	x	u
COc1ccc(-c2noc(N3CCC(C(=O)NCCCN4CCCC(C)C4)CC3)n2)cc1 (centres undefined)	-17%	x	-5%
COC(=O)/C=C1/S/C(=N/NC(=O)c2ccccc2C)NC1=O	u	-5%	u
C=CCOc1ccccc1CNc1cccc(F)c1	-3%	-1%	u
Cc1ccc2nc(NC(=O)c3ccc4ncsc4c3)sc2c1	-39%	2%	u
Cc1ccn2cc(-c3cccc(NC(=O)C(C)C)c3)nc2c1	4µM*	-11%	u
CCOc1ccc(/C=C/C(=O)c2cccs2)cc1	22µM*	14µM*	-21%
CCOc1ccc(CNS(=O)(=O)c2c(C)nc3sccn3c2=O)cc1OC	-10%	x	9%
Cc1cc(-c2ccccc2)c2c(=O)[nH][nH]c2n1	25%	-7%	u
